Screening data from PubChem BioAssay.
This is a sample that favours compounds with a hit; in the whole collection about 19% have one here.
ASM inhibitor: inhibitors of human secretory acid sphingomyelinase. P17405. placental ASM, HMU-PC fluorogenic substrate, 60 min. Potency, µM (doses to about 57.5 µM), for inactives: at the top dose activity change, negative = inhibition, usual class: inhibitors. 0.006% of 340,000 active. AID 504937; also: potency is read from the fitted curve at half-maximal effect
Target sequence (P17405 47-631 limits assumed): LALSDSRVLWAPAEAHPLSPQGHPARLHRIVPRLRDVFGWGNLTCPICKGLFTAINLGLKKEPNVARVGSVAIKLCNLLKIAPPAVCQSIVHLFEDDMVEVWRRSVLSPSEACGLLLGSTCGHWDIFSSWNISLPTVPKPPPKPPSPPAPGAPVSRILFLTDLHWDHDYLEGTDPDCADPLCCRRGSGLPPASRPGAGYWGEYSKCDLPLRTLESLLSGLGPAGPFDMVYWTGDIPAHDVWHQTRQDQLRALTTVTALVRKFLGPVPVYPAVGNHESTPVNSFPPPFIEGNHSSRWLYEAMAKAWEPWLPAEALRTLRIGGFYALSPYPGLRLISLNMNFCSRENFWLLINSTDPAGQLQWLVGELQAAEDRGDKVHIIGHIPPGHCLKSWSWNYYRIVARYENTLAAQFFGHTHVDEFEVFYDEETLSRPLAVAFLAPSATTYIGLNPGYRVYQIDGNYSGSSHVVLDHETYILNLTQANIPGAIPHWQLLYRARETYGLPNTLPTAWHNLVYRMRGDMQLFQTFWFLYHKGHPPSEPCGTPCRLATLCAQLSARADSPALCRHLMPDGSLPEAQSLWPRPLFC
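HMU-PC0 cleavage (9 uM final) by human placental ASM, 60 min at 37 °C following 10 min compound exposure at RT; stopped at pH 10, fluorescence Ex 386/Em 447 nm.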
IL-1B inflam inh: inflammasome signaling inhibition, IL-1 beta readout | 4.7% of 360,000 active | activity change, % at 57.5 µM | AID 743279 | THP-1 LPS/ATP IL-1B secretion, AlphaLISA, 16 h; active compounds read low; in the data active = activity change below about -50%; inconclusive = mostly about -30% to -49%; also: % is scaled to controls: 0 for no effect and ±100 for the full control effect
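Secreted IL-1B measured by AlphaLISA bead assay after 16 h compound exposure of THP-1 cells; compounds (final up to 57.5 uM) added 1 h before LPS (250 ng/mL) and ATP (1.25 mM) stimulation; lower signal means less secretion.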
DT40 TDP1 CPT: growth inhibition of DT40 Tdp1-/-;hTDP1 cells with camptothecin (screen for TDP1 inhibitors). chicken DT40 Tdp1-/-;hTDP1 cells + 20 nM CPT, ATP luminescence, 48 h. Potency, µM (titrated, usually from 46.2 µM), without a hit: at the highest dose activity change, negative = growth inhibition, usual class: inhibitors. 12% of 420,000 active. AID 686979; also: potency is read from the fitted curve at half-maximal effect; % is scaled to controls: 0 for no effect and ±100 for the full control effect; nearly all actives have a fitted effect of over 55% in size
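Cell growth measured by CellTiter-Glo luminescence after a minimum 48 h, 37 C compound exposure with 20 nM CPT in Tdp1-knockout DT40 cells stably expressing hTDP1, seeded 400/well; qHTS titration format.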
HepG2 tox: kills HepG2 cells in TGF-b inhibitor counter-screen. HepG2 CAGA-GFP viability, ATP luminescence, 18 h. Potency, µM (series often up to 46.1 µM), without a hit: top-dose activity change, negative = cytotoxicity, usual class: cytotoxic. 0.76% of 410,000 active; also: potency is read from the fitted curve at half-maximal effect
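HepG2 CAGA-GFP cells (1000/well, DMEM with 1% FBS) received compound, then TGF-beta at 500 pg/mL final, and were incubated 18 hours at 37 degrees C. Viability was read by CellTiter-Glo luminescence. Media-only wells were set as complete cell-killing and DMSO as no toxicity.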
TDP1 cell noCPT: qHTS for Inhibitors of human tyrosyl-DNA phosphodiesterase 1 (TDP1): qHTS in cells in absence of CPT | 15% of 420,000 active | DT40 Tdp1-/- hTDP1 cells, no CPT, ATP luminescence, 48 h | Potency, µM (highest dose often 46.2 µM), for inactives: at the highest dose activity change, negative = growth inhibition, hits mostly inhibitors; also: potency is read from the fitted curve at half-maximal effect; % is scaled to controls: 0 for no effect and ±100 for the full control effect; nearly all actives have a fitted effect of over 55% in size
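Camptothecin absent (DMSO only). Human TDP1-complemented DT40 knockout cells, 400 cells/well, 37 °C for minimum 48 hr; ATP measured via CellTiter-Glo, 30 min dark incubation, luminescence.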
TGFb SMAD3 inh: TGF-b pathway inhibition. HepG2 CAGA-GFP TGF-b/SMAD3 reporter, GFP fluorescence, 18 h; TGF-beta stimulated, 500 pg/mL final. Potency, µM (titrated, usually from 46.1 µM), inactives show top-dose activity, negative = inhibition, hits mostly inhibitors. 1.2% of 410,000 active. AID 588855; also: potency is read from the fitted curve at half-maximal effect; % is scaled to controls: 0 for no effect and ±100 for the full control effect; nearly all actives have a fitted effect of over 65% in size
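HEPG2 CAGA-GFP cells (1000/well, DMEM with 1% FBS) were pre-incubated 2 h at 37 degrees C, given compound by pin tool, then stimulated with TGF-beta at 500 pg/mL final for 18 h before per-cell GFP fluorescence imaging.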
* = called active by the depositor; u = inconclusive; x = no result given. Unless noted, calls follow the shape of the dose curve; as a rule, active = well fitted curve in the direction sought with a large enough effect; inconclusive = small, poorly fitted or top-dose-only effect, or another doubt; inactive = no such curve, though single readings can be large; an effect the other way counts as inactive or inconclusive.

SMILES	ASM inhibitor	IL-1B inflam inh	DT40 TDP1 CPT	HepG2 tox	TDP1 cell noCPT	TGFb SMAD3 inh
COc1cccc(-c2nnc(SCC(=O)N3CCCc4ccccc43)o2)c1	-3.4%	8.7	-4.6%	0.9%	-14.1%	3.1%
COc1ccc(CNc2nc(-c3ccc(OC)c(OC)c3)cc(C(F)(F)F)n2)cc1	x	x	u	-23.7%	u	u
COc1ccc(CN2CCNC(=O)C2CC(=O)NC2Cc3ccccc3C2)c(OC)c1 (stereo not given)	3.7%	-17.8	-10.7%	-11.1%	-20.4%	-26.1%
Cc1ccc(C(C(=O)NCc2ccco2)N(C(=O)CNC(=O)c2cccs2)c2ccc(C)cc2C)cc1 (stereo not given)	-1.3%	22.6	29.1µM*	-5.9%	6.51µM*	0.4%
O=C(Cn1c(C(=O)OCCO)cc2ccccc21)c1ccccc1	-2.2%	20.8	8.2µM*	-17.0%	u	-31.7%
CCc1nc(CN(C)C(=O)C2CCC(=O)N(Cc3cccc(F)c3)C2)no1 (stereo not given)	4.3%	2.1	0.8%	2.7%	18.2%	-2.8%
CCc1ncc(C(O)c2ccc(Cl)cc2)n1Cc1ccccc1 (stereo not given)	x	17.1	18.4µM*	-19.3%	11.6µM*	u
CC(=O)NC1CCCc2c1cnn2-c1ccc(C(C)(C)C)cc1 (stereo not given)	0.6%	-4.4	u	4.8%	u	-13.0%
O=C(Nc1cccc2ncccc12)c1cc(Br)ccc1Cl	2.6%	15.5	-2.9%	-28.2%	-9.4%	0.4%
Cc1ccc2ccc(C(Nc3ccccc3)c3ccccc3)c(O)c2n1 (stereo not given)	x	46.7	10.3µM*	x	6.51µM*	x
CN(Cc1ccn[nH]1)C(=O)C1CCC(=O)N(Cc2cccc(C(F)(F)F)c2)C1 (stereo not given)	-1.0%	-0.9	6.5%	5.6%	0.7%	-0.5%
COc1ccc(NC(=O)CCS(=O)(=O)c2ccc(Br)s2)cc1	24.8%	27.1	u	6.3%	u	1.8%
COc1ccc(OC)c(-c2csc(NC(=O)c3ccc(F)cc3)n2)c1	-4.0%	-1.8	7.31µM*	-17.7%	u	u
O=C(COC(=O)c1ccccc1O)NCc1ccc2c(c1)OCO2	0.1%	8.7	5.8%	4.7%	u	12.9%
COc1ccccc1/C=N/NC(=O)c1cccc(NC(=O)c2ccccc2Cl)c1	-1.6%	-8.7	9.5%	-18.9%	-0.9%	-0.5%
CC(C)N(C)c1ncnc2c1ncn2[C@H]1CN(Cc2ccncc2)C[C@@H](CO)O1	x	15.1	23.1µM*	2.7%	23.1µM*	-16.7%
Cc1nnc2c(N3CCN(CCO)CC3)nc3ccccc3n12	1.7%	-5.3	16.0%	-3.1%	-16.6%	14.6%
O=C(Cn1cnc([N+](=O)[O-])c1)c1ccc(Cl)cc1	4.3%	12.1	-22.8%	-0.4%	-12.4%	-2.2%
CC(C)=CCC/C(C)=C/CNC(=O)C[C@H]1C[C@H](C(=O)N(C(C)C)C(C)C)[C@@]2(C)c3[nH]c4cc(-c5ccco5)ccc4c3CCN2C1=O	-29.2%	-65.2*	u	-45.7%	u	12.6µM*
CCC/C=C/c1ccc(CN2C(C)C(=O)N(Cc3cn(Cc4ccco4)nn3)CCS2(=O)=O)cc1 (stereo not given)	x	u	u	-33.0%	u	22.4µM*
O=C(O)CSC(C(=O)Nc1ccc(Br)cc1)c1ccccc1 (stereo not given)	3.0%	-3.7	4.6%	-7.7%	9.2%	8.7%
COc1ccc(-n2nc(C(=O)NCC(=O)Nc3cccc(Cl)c3)c3ccccc3c2=O)cc1OC	-1.2%	1.7	14.6µM*	-39.5%	14.6µM*	-24.0%
CN(c1cccc(NC(=O)c2ccc(Cl)c(S(=O)(=O)Nc3ccccc3)c2)c1)S(C)(=O)=O	-16.4%	-7.8	u	-21.3%	16.4µM*	-64.8%
COc1ccccc1NS(=O)(=O)c1cccc(NC(=O)Cc2cccs2)c1	-4.4%	-3.6	u	-24.6%	25.9µM*	0.0%
CCc1ccc(NC(=O)C2CCCN2c2nn3c(=O)cc(C)nc3s2)cc1 (stereo not given)	1.5%	20.2	-11.8%	0.5%	u	10.0%
SMILES	ASM inhibitor	IL-1B inflam inh	DT40 TDP1 CPT	HepG2 tox	TDP1 cell noCPT	TGFb SMAD3 inh
O=C(COC(=O)c1ccccc1C(=O)c1ccccc1)NCc1ccc(F)cc1	-2.2%	-76.8*	u	9.4%	u	6.9%
COc1cc(/C=N/Nc2ccc(C(=O)O)cc2)ccc1O	105.8%	6.5	1.2%	-0.7%	10.0%	0.4%
COC(=O)[C@H]1C[C@H](OC(=O)NCc2ccccc2F)[C@@]2(O)CN(S(=O)(=O)c3ccc(C)cc3)CC2[C@H]1C(=O)OC (stereo not given in full)	x	-0.4	u	2.6%	23.1µM*	11.3%
COc1ccc(CNC(=O)C[C@H]2C(=O)N(Cc3ccccc3)C[C@@H]2Cc2ccccc2)cc1	3.4%	-15.5	u	-30.5%	18.4µM*	u
COc1ccccc1C(=O)N=C1SC2CS(=O)(=O)CC2N1c1ccccc1 (stereo not given)	-4.2%	-2.7	5.8%	-9.1%	6.3%	8.3%
O=S(=O)(CCNC1CC1)NC1CCCCC1	1.3%	21.7	-10.7%	3.2%	-16.1%	8.8%
CS(=O)(=O)c1ccc2nc(NC(=O)c3ccccc3)sc2c1	-5.5%	18.3	-26.7%	-55.6%	u	8.5%
Cc1nn(C(=O)c2ccccc2)c(C)c1S(=O)(=O)N1CCCCCC1	x	x	-12.9%	-14.9%	-23.5%	12.3%
CCC(C(=O)OCC(=O)c1c(N)n(CC(C)C)c(=O)n(C)c1=O)c1ccccc1 (stereo not given)	6.3%	-12.0	20.6µM*	-22.7%	23.1µM*	-23.7%
COc1ccc(NC(=O)CCN2CCN(c3cccc(Cl)c3)CC2)cc1	x	x	u	-32.4%	u	-0.4%
O=C(C(=O)N1CCCC1CO)N1CCCC1CO (stereo not given)	1.9%	0.0	13.0%	-3.6%	-0.7%	-6.6%
COc1c(Br)cc(Br)cc1/C=C1/C(=O)N=C(N)N1C	-0.2%	-53.6*	-1.7%	-17.0%	-17.6%	-5.4%
N/C(=N\OC(=O)CCCc1ccccc1)c1ccccc1Cl	-0.8%	-10.1	-5.1%	-1.7%	2.5%	-13.7%
COc1ccc(CCC(=O)O)cc1	x	x	-3.6%	-3.1%	-1.7%	1.7%
